Data taken from the supplement of paper PMC12494721.
Counter-ions that a name gives are not always drawn.

Key:
Conditions in all cases: 20 µM; incubation time: 27 h, anaerobic, 37 °C;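 for the amine columns active = adjusted P below 0.05 in both replicates with a change the same way and a mean fold change under 0.8 or over 1.25; inactive = the rest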
[1] = tested on: Clostridium sporogenes DSM 1664; test: growth (OD595) fold change vs plate DMSO controls (fold change (ratio)); higher = more growth
Summary of the method: (§1)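 Shaken 96-well cultures in mGAM, grown anaerobically for 27 h at 37 °C, were read at 595 nm. OD came from blank-subtracted readings, corrected for background with 20 µM compound solutions in water and scaled by a calibration factor of 5. Growth is the fold change versus the plate's median DMSO control. Values average 2 biological replicates, and any fold change above 1.5 is NA.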

Escherichia coli IAI1 [2] = test: as above
Summary of the method: as §1

[3] = tested on: Klebsiella aerogenes DSM 30053; test: as above
Summary of the method: as §1

[4] = tested on: Ruminococcus gnavus DSM 108212; test: as above
Summary of the method: as §1

[5] = tested on: Klebsiella aerogenes DSM 30053; test: fold change of Histamine concentration vs plate DMSO controls (fold change (ratio)); higher = more amine produced, active = hit call of the paper (significant change in both replicates, either direction)
Summary of the method: (§2)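 Using LC–triple-quadrupole MS with dynamic MRM, amines were quantified against external calibration curves and corrected for drift within each batch. Samples were whole anaerobic mGAM cultures of four gut strains, grown 27 h at 37 °C from OD 0.1 before 1:1 dilution, extracted with cold acetonitrile/methanol containing 0.1% formic acid and centrifuged. Compounds were present at 20 µM final (sweeteners at 50 µM final). The numbers are fold changes versus plate DMSO controls, each the mean of 2 biological replicates.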

[6] = tested on: Clostridium sporogenes DSM 1664; test: fold change of Tryptamine concentration vs plate DMSO controls (fold change (ratio)); higher = more amine produced, active = hit call of the paper (significant change in both replicates, either direction)
Summary of the method: as §2

[7] = tested on: Ruminococcus gnavus DSM 108212; test: as above
Summary of the method: as §2

Escherichia coli IAI1 [8] = test: fold change of Putrescine concentration vs plate DMSO controls (fold change (ratio)); higher = more amine produced, active = hit call of the paper (significant change in both replicates, either direction)
Summary of the method: as §2

[9] = tested on: Klebsiella aerogenes DSM 30053; test: as above
Summary of the method: as §2

Escherichia coli IAI1 [10] = test: fold change of Cadaverine concentration vs plate DMSO controls (fold change (ratio)); higher = more amine produced, active = hit call of the paper (significant change in both replicates, either direction)
Summary of the method: as §2

[11] = tested on: Klebsiella aerogenes DSM 30053; test: as above
Summary of the method: as §2

[12] = tested on: Ruminococcus gnavus DSM 108212; test: fold change of 2-Phenylethylamine concentration vs plate DMSO controls (fold change (ratio)); higher = more amine produced, active = hit call of the paper (significant change in both replicates, either direction)
Summary of the method: as §2

| Compound | growth [1] | growth (Escherichia coli IAI1 [2]) | growth [3] | growth [4] | fold change of Histamine concentration [5] | fold change of Tryptamine concentration [6] | fold change of Tryptamine concentration [7] | fold change of Putrescine concentration (Escherichia coli IAI1 [8]) | fold change of Putrescine concentration [9] | fold change of Cadaverine concentration (Escherichia coli IAI1 [10]) | fold change of Cadaverine concentration [11] | fold change of 2-Phenylethylamine concentration [12] |
| --- | --- | --- | --- | --- | --- | --- | --- | --- | --- | --- | --- | --- |
| O=C(O)C(F)(F)C(F)(F)C(F)(F)C(F)(F)C(F)(F)C(F)(F)F [PFHpA (Perfluoroheptanoic acid)] | 0.939 | 1.01 | 0.994 | 0.995 | 0.997 (inactive) | 1.06 (inactive) | 0.979 (inactive) | 1.03 (inactive) | 1.02 (inactive) | 1.04 (inactive) | 1 (inactive) | 0.98 (inactive) |
| CC(C)C[C@H]1C(=O)N2CCC[C@H]2[C@]2(O)O[C@](NC(=O)[C@@H]3C=C4c5cccc6[nH]c(Br)c(c56)C[C@H]4N(C)C3)(C(C)C)C(=O)N12 [Bromocryptine mesylate] | 1.19 | 1.05 | 1.11 | 1.06 | 0.914 (inactive) | 0.868 (inactive) | 1.03 (inactive) | 1.03 (inactive) | 0.98 (inactive) | 1.04 (inactive) | 1.01 (inactive) | 1 (inactive) |
| CC(C)CC(C)c1sccc1NC(=O)c1cn(C)nc1C(F)(F)F (centres undefined) | 1.03 | 1.05 | 1.01 | 0.961 | 0.988 (inactive) | 0.935 (inactive) | 1.03 (inactive) | 1.05 (inactive) | 1.01 (inactive) | 1 (inactive) | 0.991 (inactive) | 1.03 (inactive) |
| CC(C1CC1)C(O)(Cn1cncn1)c1ccc(Cl)cc1 (mixture of isomers) | 0.851 | 0.991 | 0.991 | 0.941 | 1.01 (inactive) | 0.92 (inactive) | 0.994 (inactive) | 1.01 (inactive) | 0.996 (inactive) | 1 (inactive) | 0.995 (inactive) | 0.953 (inactive) |
| CCN[C@@H](C)Cc1cccc(C(F)(F)F)c1 [Dexfenfluramine hydrochloride] | 1.03 | 1.05 | 1.1 | 0.954 | 0.833 (inactive) | 1.28 (inactive) | 1.07 (inactive) | 1.02 (inactive) | 0.95 (inactive) | 0.869 (inactive) | 1.06 (inactive) | 1.16 (inactive) |
| CC[C@@H](CO)NC(=O)[C@@H]1C=C2c3cccc4[nH]cc(c34)C[C@H]2N(C)C1 [Methylergometrine maleate] | 1.08 | 1.03 | 1 | 1.11 | 1.03 (inactive) | 1.03 (inactive) | 1.02 (inactive) | 0.965 (inactive) | 1.01 (inactive) | 0.996 (inactive) | 1 (inactive) | 1.02 (inactive) |
| CC(=O)OCC1=C(C(=O)O)N2C(=O)[C@@H](N)[C@H]2SC1 [Cephalosporanic acid, 7-amino] | 1.05 | 1.05 | 0.979 | 0.924 | 1.07 (inactive) | 1.04 (inactive) | 0.949 (inactive) | 1.05 (inactive) | 1.01 (inactive) | 1 (inactive) | 0.985 (inactive) | 0.942 (inactive) |
| CCOCn1c(-c2ccc(Cl)cc2)c(C#N)c(Br)c1C(F)(F)F | 0.89 | 1 | 1.01 | 0.948 | 1 (inactive) | 0.999 (inactive) | 1.02 (inactive) | 1.03 (inactive) | 0.999 (inactive) | 1.03 (inactive) | 0.983 (inactive) | 1.01 (inactive) |
| N#CC(CCc1ccc(Cl)cc1)(Cn1cncn1)c1ccccc1 (centres undefined) | 1.11 | 1.08 | 0.94 | 1.14 | 0.476 (inactive) | 0.979 (inactive) | 1.04 (inactive) | 1.07 (inactive) | 0.482 (inactive) | 0.972 (inactive) | 0.478 (inactive) | 1.08 (inactive) |
| Oc1ccc(Cl)cc1Cc1cc(Cl)ccc1O [Dichlorophen] | 0.903 | 0.835 | 0.919 | 0.819 | 1.13 (inactive) | 0.732 (inactive) | 0.561 (active) | 1.21 (inactive) | 0.97 (inactive) | 1.66 (active) | 0.975 (inactive) | 0.635 (inactive) |
| CCC(C)c1ccccc1OC(=O)NC (centres undefined) | 1.06 | 0.988 | 1.09 | 1.01 | 0.948 (inactive) | 0.949 (inactive) | 1.01 (inactive) | 1.05 (inactive) | 1.01 (inactive) | 0.972 (inactive) | 1 (inactive) | 1.03 (inactive) |
| OC(c1ccccc1)(c1ccccc1)C1CCNCC1 [Azacyclonol] | 1.09 | 1.01 | 1.01 | 1.1 | 1.06 (inactive) | 1.02 (inactive) | 1.07 (inactive) | 1.02 (inactive) | 1.01 (inactive) | 0.849 (inactive) | 1 (inactive) | 1.06 (inactive) |
| O=C1C2CC=CCC2C(=O)N1SC(Cl)(Cl)Cl (centres undefined) | 0.923 | 1.04 | 0.972 | 0.931 | 1.02 (inactive) | 1.04 (inactive) | 1.04 (inactive) | 1 (inactive) | 0.956 (inactive) | 0.806 (inactive) | 0.999 (inactive) | 1.05 (inactive) |
| C[C@]12Cc3c[nH]nc3C[C@@H]1CC[C@@H]1[C@@H]2CC[C@@]2(C)[C@H]1CC[C@]2(C)O [Stanozolol] | 1.18 | 0.985 | 1.1 | 1.05 | 0.911 (inactive) | 0.973 (inactive) | 0.976 (inactive) | 0.981 (inactive) | 0.99 (inactive) | 0.959 (inactive) | 1.02 (inactive) | 1 (inactive) |
| CCC(C)(C)C(=O)OC1=C(c2ccc(Cl)cc2Cl)C(=O)OC12CCCCC2 | 1.09 | 1.08 | 1.01 | 1.05 | 0.967 (inactive) | 1.05 (inactive) | 1.03 (inactive) | 1.02 (inactive) | 0.996 (inactive) | 0.997 (inactive) | 1.03 (inactive) | 1.05 (inactive) |
| O=C(O)CNCP(=O)(O)O | 0.851 | 1.02 | 0.976 | 0.965 | 1.03 (inactive) | 0.931 (inactive) | 0.98 (inactive) | 0.961 (inactive) | 1.02 (inactive) | 0.991 (inactive) | 1.03 (inactive) | 0.966 (inactive) |
| C[C@@H]1[C@@H](c2ccc(Cl)cc2)SC(=O)N1C(=O)NC1CCCCC1 | 1.01 | 1.08 | 1.07 | 1 | 0.918 (inactive) | 0.989 (inactive) | 0.913 (inactive) | 0.955 (inactive) | 1.03 (inactive) | 0.972 (inactive) | 1.02 (inactive) | 0.882 (inactive) |
| CCCN(CCC)C(=O)SCc1ccccc1 | 1.02 | 1 | 1.03 | 0.973 | 1.04 (inactive) | 1.02 (inactive) | 0.923 (inactive) | 1.02 (inactive) | 1.01 (inactive) | 0.995 (inactive) | 0.993 (inactive) | 0.897 (inactive) |
| CC(O)(CS(=O)(=O)c1ccc(F)cc1)C(=O)Nc1ccc(C#N)c(C(F)(F)F)c1 (centres undefined) [Bicalutamide] | 1.06 | 1.01 | 1.08 | 1.15 | 0.914 (inactive) | 1.09 (inactive) | 1.06 (inactive) | 1.08 (inactive) | 0.973 (inactive) | 1.01 (inactive) | 1.02 (inactive) | 1.04 (inactive) |
| COc1cc2c(c(OC)c1OC)-c1ccc(OC)c(=O)cc1[C@@H](NC(C)=O)CC2 [Colchicine] | 0.992 | 1.02 | 0.975 | 1.16 | 1.06 (inactive) | 1.02 (inactive) | 0.889 (inactive) | 1.04 (inactive) | 1.02 (inactive) | 1.04 (inactive) | 0.983 (inactive) | 0.829 (inactive) |
| CC1(C)C(C=C(Cl)Cl)C1C(=O)OC(C#N)c1ccc(F)c(Oc2ccccc2)c1 (mixture of isomers) | 0.877 | 1.01 | 0.965 | 1 | 1.09 (inactive) | 0.985 (inactive) | 0.996 (inactive) | 0.971 (inactive) | 1.03 (inactive) | 1.09 (inactive) | 1.02 (inactive) | 1.02 (inactive) |
| CNC(=O)ON=C(C)SC | 1.01 | 0.969 | 1 | 0.984 | 1.04 (inactive) | 1.06 (inactive) | 1.06 (inactive) | 1 (inactive) | 0.967 (inactive) | 0.892 (inactive) | 1 (inactive) | 1.09 (inactive) |
